Test [1] concerns Vero E6 infected with SARS-CoV-2. The test is described as follows: morphology score (similarity to uninfected cells); higher = more like uninfected cells. The note with it: 24 h.
The test system is the same in test [2]. The test is described as follows: SARS-CoV-2 infection rate relative to infected DMSO; higher = more infection, active = 60 or less. The following applies: 24 h.

As for `OC[C@H]1O[C@@H](Oc2cc3c(O)cc(O)cc3[o+]c2-c2ccc(O)c(O)c2)[C@H](O)[C@@H](O)[C@@H]1O` [kuromanin] (10 µM), in test [1], the morphology score was -0.129. The SARS-CoV-2 infection rate in test [2] was 110% (inactive).

Take `O=C1NC(=O)/C(=C/c2cccc(C(F)(F)F)c2)S1` (10 µM): the morphology score in test [1] was determined as 0.00293. Further, the SARS-CoV-2 infection rate in test [2] is 106% (inactive).

Compound `CC(=O)SC[C@@H](C)C(=O)N1CCC[C@H]1C(=O)N[C@@H](Cc1ccccc1)C(=O)O` [alacepril] (10 µM) registered a morphology score in test [1] of 0.171. The SARS-CoV-2 infection rate in test [2] was 108% (inactive).

On to `CCCCCC(=O)O[C@]1(C(C)=O)CC[C@H]2[C@@H]3CCC4=CC(=O)CC[C@]4(C)[C@H]3CC[C@@]21C` [17-hydroxyprogesterone-caproate] (10 µM), for which the morphology score in test [1] came to 0.523. Further, the SARS-CoV-2 infection rate in test [2] is 85.5% (inactive).

Take `O=C(NO)c1ccc(O)c(O)c1` [didox] (10 µM): in test [1], the morphology score was 0.0981. In addition, the SARS-CoV-2 infection rate in test [2] is 96% (inactive).

In turn, `CN1CCC(Nc2ncc3ncnc(Nc4ccc(F)c(Cl)c4)c3n2)CC1` (10 µM) returned a morphology score in test [1] of 0.0447. The SARS-CoV-2 infection rate in test [2] was 114% (inactive).

Compound `CCCCC(=O)O[C@]1(C(=O)CO)CC[C@H]2[C@@H]3CCC4=CC(=O)CC[C@]4(C)[C@H]3[C@@H](O)C[C@@]21C` [hydrocortisone-valerate] (10 µM) returned a morphology score in test [1] of 0.0807. The SARS-CoV-2 infection rate in test [2] was 107% (inactive).

`CC[C@H]1OC(=O)[C@H](C)[C@@H](O[C@H]2C[C@@](C)(OC)[C@@H](O)[C@H](C)O2)[C@H](C)[C@@H](O[C@@H]2O[C@H](C)C[C@H](N(C)C)[C@H]2O)[C@](C)(O)C[C@@H](C)CN(C)[C@H](C)[C@@H](O)[C@]1(C)O` [azithromycin] (10 µM) yielded a morphology score in test [1] of 0.236. Also, in test [2], the SARS-CoV-2 infection rate was 98.5% (inactive).

In test [1], `N#Cc1cccc(-c2c[nH]c3ncnc(N4CCOCC4)c23)c1` (10 µM) came in with a morphology score of 0.304. For the same compound, the SARS-CoV-2 infection rate in test [2] was 108% (inactive).

In test [1], `C[C@@H](N)Cc1c[nH]c2ccc(O)cc12` [alpha-methylserotonin] (10 µM) displayed a morphology score of 0.251. Further, the SARS-CoV-2 infection rate in test [2] is 97% (inactive).

Consider `CN1Cc2c(N)cccc2C(c2ccccc2)C1` (stereo not drawn) [nomifensine] (10 µM), for which, in test [1], the morphology score was -0.106. Also, in test [2], the SARS-CoV-2 infection rate is 109% (inactive).

`CN(C)CCN(Cc1cccs1)c1ccccn1` [methapyrilene] (10 µM) showed a morphology score in test [1] of -0.165. In addition, the SARS-CoV-2 infection rate in test [2] was 113% (inactive).

`O[C@@H]1CO[C@H]2[C@@H]1OC[C@@H]2O` [isosorbide] (10 µM) had a morphology score in test [1] of 0.0141. Also, the SARS-CoV-2 infection rate in test [2] is 112% (inactive).

Compound `CCOc1ccccc1C(N)=O` [ethenzamide] (10 µM) showed a morphology score in test [1] of -0.0139. Besides, the SARS-CoV-2 infection rate in test [2] was 118% (inactive).

Turning to `CC[C@@H]([C@H](C)O)n1ncn(-c2ccc(N3CCN(c4ccc(OC[C@@H]5CO[C@@](Cn6cncn6)(c6ccc(F)cc6F)C5)cc4)CC3)cc2)c1=O` [posaconazole] (0.833333 µM), in test [1], the morphology score is 0.204. Also, in test [2], the SARS-CoV-2 infection rate is 102% (inactive).

The compound `Cc1cc(Nc2ncnc3ccc(NC4=NC(C)(C)CO4)cc23)ccc1Oc1ccn2ncnc2c1` [tucatinib] (0.833333 µM) returned a morphology score in test [1] of -0.0894. For the same compound, the SARS-CoV-2 infection rate in test [2] was 114% (inactive).

`COc1cnc(NS(=O)(=O)c2ccc(N)cc2)nc1` [sulfameter] (10 µM) returned a morphology score in test [1] of 0.131. Moreover, the SARS-CoV-2 infection rate in test [2] was 111% (inactive).

Consider `COc1cc2ncnc(Nc3cccc(Cl)c3)c2cc1OC` [tyrphostin-AG-1478] (10 µM), for which, in test [1], the morphology score is -0.318. In test [2], the SARS-CoV-2 infection rate is 118% (inactive).

In turn, `Fc1ccc(Cl)cc1-c1nc(Nc2ccncc2)c2nccnc2n1` (10 µM) yielded a morphology score in test [1] of 0.0882. The SARS-CoV-2 infection rate in test [2] is 101% (inactive).

For `CC[C@H]1OC(=O)[C@H](C)[C@@H](O[C@H]2C[C@@](C)(OC)[C@@H](O)[C@H](C)O2)[C@H](C)[C@@H](O[C@@H]2O[C@H](C)C[C@H](N(C)C)[C@H]2O)[C@](C)(O)C[C@@H](C)C(=O)[C@H](C)[C@@H](O)[C@]1(C)O` [erythromycin] (10 µM), the morphology score in test [1] is -0.171. In test [2], the SARS-CoV-2 infection rate was 102% (inactive).

For `COc1ccc(C(=O)N2CCCC2=O)cc1` [aniracetam] (10 µM), in test [1], the morphology score worked out at 0.0647. The SARS-CoV-2 infection rate in test [2] was 106% (inactive).

Turning to `CCS(=O)(=O)N(C)[C@H]1c2cc(C#N)ccc2OC(C)(C)[C@@H]1O` [chromanol-293B-(-)-[3R,4S]] (10 µM), in test [1], the morphology score amounted to 0.135. Also, in test [2], the SARS-CoV-2 infection rate is 104% (inactive).

In test [1], `C[C@@H](CN1CC(=O)NC(=O)C1)N1CC(=O)NC(=O)C1` [dexrazoxane] (10 µM) showed a morphology score of 0.0659. The SARS-CoV-2 infection rate in test [2] was 97% (inactive).

As for `Cc1c(S(=O)(=O)O)oc2c1C(=O)C(=O)c1c-2ccc2c1CCCC2(C)C` [sodium-tanshinone-II-A-sulfonate] (10 µM), the morphology score in test [1] stood at 0.0001. The SARS-CoV-2 infection rate in test [2] was 110% (inactive).

In turn, `CN(C)N(C)C(=O)[C@@]1(Cc2ccccc2)CCCN(C(=O)[C@@H](Cc2c[nH]c3ccccc23)NC(=O)C(C)(C)N)C1` [anamorelin] (10 µM) returned a morphology score in test [1] of 0.0474. For the same compound, the SARS-CoV-2 infection rate in test [2] is 98.5% (inactive).

In the case of `Cc1ccc2c(c1)c1c3n2CCNC3CCC1` (stereo not drawn) [pirlindole] (10 µM), in test [1], the morphology score was 0.0112. Moreover, in test [2], the SARS-CoV-2 infection rate is 106% (inactive).

`CCn1cnc(C(=O)NC)c1C(=O)NC` [ethimizol] (10 µM) came in with a morphology score in test [1] of 0.114. Besides, the SARS-CoV-2 infection rate in test [2] was 96.5% (inactive).

For the compound `COc1cc2ncnc(Nc3ccc(F)c(Cl)c3)c2cc1OCCCN1CCOCC1` [gefitinib] (10 µM), the morphology score in test [1] is -0.249. Moreover, the SARS-CoV-2 infection rate in test [2] is 112% (inactive).

`N[C@H]1C[C@@H]1c1ccc(-c2cccc(O)c2)cc1` (10 µM) displayed a morphology score in test [1] of 0.246. For the same compound, the SARS-CoV-2 infection rate in test [2] is 87% (inactive).
